# Test results reported in PubChem BioAssay (NCI).
# This is part of a sample that, as a whole, favours compounds with a hit. Of some 83,000 tested, about 20% had one in any assay.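 48-hour exposure, single concentration, 96-well plates; percent growth endpoint where 0 means no net growth. Active: below 10.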 Active and inactive are the calls of the source.
# Tested on: HOP-62 NSCLC
# Assay: NCI-60 one-dose screen, 48 h (100 = growth as untreated, 0 = no growth, -100 = all killed)
# Settings: 10 µM unless noted
# Procedure: Growth inhibition of the HOP-62 human Non-Small Cell Lung tumor cell line is measured as a screen for anti-cancer activity. Cells are grown in 96 well plates and exposed to the test compound for 48 hours. Compounds are tested at a single concentration, which is 10^-5 M for most compounds. The reported endpoint is percent growth (GI% or GIPRCNT), where numbers from 0 - 100% represent growth inhibition, and numbers from -100% - 0 represent cell death. For example, a value of 40 represents 60% growth inhibition. A value of 0 means no net growth occurred over the course of the experiment. A value of -40 indicates 40% of cells at the beginning of the experiment died by the end of the experiment. A value of -100 means all cells are dead at the end of the experiment.
# NCI-60 Human Tumor Cell Lines Screen was performed using the standard one-dose NCI protocol, which is described in more detail at https://dtp.cancer.gov/discovery_development/nci-60/default.htm.
# Compounds with GIPRCNT values below 10 were considered active. Activity score was based on GIPRCNT using the following formula: […]
# Score is 0 for GIPRCNT values of 100 or above, 50 for GIPRCNT values of 0, and 100 for GIPRCNT values of -100.
row,Compound,growth
1,CCCC(=O)CC(C)=O.CCCC(=O)CC(C)=O.[Cu],94.3% (inactive)
2,COc1cc(/C=C/C(=O)N2c3ccccc3CC2C)c(OC)c2c1OCO2 (stereo not given),119% (inactive)
3,CCOc1c(Br)cc(C2C(C(=O)OC)=CN(C)C=C2C(=O)OC)cc1OC,84.6% (inactive)
4,COc1ccccc1C1=C(Br)C(=O)c2nc(C)ccc2C1=O,106% (inactive)
5,O=C(/C=C/c1ccc(C(F)(F)F)cc1)c1ccc(Nc2nc(NCCO)nc(Nc3ccc(Cl)cc3)n2)cc1,53.2% (inactive)
6,COc1ccc(/C=c2\sc3n(c2=O)NC2C(N=3)N(C)C(=O)N2C)cc1 (stereo not given),101% (inactive)
7,OC(CNC1CCCCC1)Cn1c2ccc(I)cc2c2cc(I)ccc21 (stereo not given),74.4% (inactive)
8,COC(=O)c1c2c(c(C)[n+]([O-])c1C)C(=O)C=C(NCc1ccc(F)c(F)c1)C2=O,-11.8% (active)
9,O=S1(=O)N(Cc2ccccc2)[C@@H](Cc2ccccc2)C2O[C@H]2[C@H](Cc2ccccc2)N1Cc1ccccc1 (stereo not given in full),53.6% (inactive)
10,COc1cc(C(C)n2cc(-c3ccccc3)nn2)ccc1OC1CCCCC1 (stereo not given),69.4% (inactive)
11,COc1ccc(/C=C2\NC(=O)NC2=O)cc1O,108% (inactive)
12,CCOc1ccccc1CN1CCc2nc3cc(C(C)(C)C)[nH]n3c(=O)c2C1,99.6% (inactive)
13,NCCOc1ccccc1/C=C1\c2ccccc2-c2ccc([N+](=O)[O-])cc21,-71.1% (active)
14,Cn1nc(C(C)(C)C)cc1NC(=O)Cc1ccc(/C=C2\C(=O)Nc3ccccc32)cc1,74.3% (inactive)
15,COC(=O)C1=Nc2ccc(F)cc2/C1=C/c1sc(=S)[nH]c1O,18.6% (inactive)
16,CCOc1ccc(Nc2ccnc3cc(Cl)ccc23)cc1,24.5% (inactive)
17,CCCCN1CCN(c2ccc3nc(-c4ccc5nc(-c6ccc(C(F)(F)F)cc6)[nH]c5c4)[nH]c3c2)CC1,-78.5% (active)
18,O=c1oc2ccc(Br)cc2c(=O)n1-c1ccc(I)cc1F,1.91% (active)
19,Cn1c(/C=C(\C#N)c2cccc(C(F)(F)F)c2)nc2c(N3CCOCC3)nc(Cl)nc21,34.1% (inactive)
20,COc1ccccc1N1CCN(C(CNS(=O)(=O)c2ccc(Cl)cc2)c2cccnc2)CC1 (stereo not given),94% (inactive)

row,Compound,growth
1,O=C1NC(=O)C(=Cc2cn(Cc3cn(Cc4ccc(Cl)cc4Cl)nn3)c3ccccc23)C(=O)N1,94.3% (inactive)
2,CC(C)Cn1c2c(c(=S)[nH]c1=O)CCC2,102% (inactive)
3,O=Nc1c(O)ccc2ccccc12.O=Nc1c(O)ccc2ccccc12.O=Nc1c([O-])ccc2ccccc12.[Fe+3],87.6% (inactive)
4,CC(=O)c1ccc(Cc2ccc(C(C)=O)s2)s1,104% (inactive)
5,COC(=O)c1c2c(c(C)[n+]([O-])c1C)C(=O)C(NCc1ccc(F)c(F)c1)=CC2=O,33.1% (inactive)
6,Clc1ccc(Nc2nnc(-c3ccc4c(c3)OCO4)o2)cc1,114% (inactive)
7,COc1cccc(/C=C/C(=O)c2c(C)nc3ccccc3c2/C=C/c2ccccc2)c1OC,55.2% (inactive)
8,CC[C@H](C)[C@@H](C(=O)OC)n1cc(CNC(=O)[C@@H](Cc2ccccc2)NC(=O)OCc2ccccc2)nn1,103% (inactive)
9,COC(=O)/C(=C\c1c(-c2ccccc2)[nH]c2ccccc12)S(C)(=O)=O,38.2% (inactive)
10,CN1C(=O)N(C)C2(c3ccccc3)OC(=S)NC12c1ccccc1 (stereo not given),90.1% (inactive)
11,O=C1c2ccccc2C(=O)c2c1ccc1[nH]c(CCl)nc21,25.3% (inactive)
12,CCN(CC)CCNC(=O)C(Cl)=C1C(Cl)=C(Cl)C(Cl)=C1Cl,75.5% (inactive)
13,Cc1ccc(C)c(-c2csc(Nc3ccc(C)c(C)c3)n2)c1,62.3% (inactive)
14,CCOc1cc2c(cc1OCC)C(c1cc(C)c(O)c(C)c1)NCC2 (stereo not given),107% (inactive)
15,O=C1/C(=C/c2ccc(O)cc2)COc2ccc(O)cc21,114% (inactive)
16,COc1cc(C2CC(c3ccc(Nc4nc(NCCO)nc(N5CCOCC5)n4)cc3)=NN2c2cc(Cl)cc(Cl)c2)cc(OC)c1OC (stereo not given),67.2% (inactive)
17,CCN1C(=O)N(c2ccccc2)C2Nn3c(s/c(=C4\C(=O)N(C(C)C)c5ccccc54)c3=O)=NC21 (stereo not given),98.5% (inactive)
18,COC(=O)/C(CCC=C(C)C)=C1\[C@@H](OC(C)=O)C[C@@]2(C)[C@H]1C[C@@H](O)[C@H]1[C@@]3(C)CC[C@H](NCCCNCCCCNCCCN)[C@@H](C)[C@@H]3CC[C@@]12C,52.1% (inactive)
19,O=C(NC1CCN(Cc2ccccc2)CC1)c1cc2nc(-c3ccc(Cl)s3)cc(C(F)(F)F)n2n1,70.7% (inactive)
20,C#CCn1cc(C=C2C(=O)NC(=O)NC2=O)c2cc(Cl)ccc21,95.5% (inactive)
